From the supplement of paper PMC3334620
The full ranking holds about 33,000 sequences; the median of “E-score (-0.5 to 0.5)” is about -0.035, and the highest 2% start at about 0.35. The entries come from a sample that favours the highest values as a whole.

Target: T1, Pdr3 (UniProt P33200)
T1 sequence: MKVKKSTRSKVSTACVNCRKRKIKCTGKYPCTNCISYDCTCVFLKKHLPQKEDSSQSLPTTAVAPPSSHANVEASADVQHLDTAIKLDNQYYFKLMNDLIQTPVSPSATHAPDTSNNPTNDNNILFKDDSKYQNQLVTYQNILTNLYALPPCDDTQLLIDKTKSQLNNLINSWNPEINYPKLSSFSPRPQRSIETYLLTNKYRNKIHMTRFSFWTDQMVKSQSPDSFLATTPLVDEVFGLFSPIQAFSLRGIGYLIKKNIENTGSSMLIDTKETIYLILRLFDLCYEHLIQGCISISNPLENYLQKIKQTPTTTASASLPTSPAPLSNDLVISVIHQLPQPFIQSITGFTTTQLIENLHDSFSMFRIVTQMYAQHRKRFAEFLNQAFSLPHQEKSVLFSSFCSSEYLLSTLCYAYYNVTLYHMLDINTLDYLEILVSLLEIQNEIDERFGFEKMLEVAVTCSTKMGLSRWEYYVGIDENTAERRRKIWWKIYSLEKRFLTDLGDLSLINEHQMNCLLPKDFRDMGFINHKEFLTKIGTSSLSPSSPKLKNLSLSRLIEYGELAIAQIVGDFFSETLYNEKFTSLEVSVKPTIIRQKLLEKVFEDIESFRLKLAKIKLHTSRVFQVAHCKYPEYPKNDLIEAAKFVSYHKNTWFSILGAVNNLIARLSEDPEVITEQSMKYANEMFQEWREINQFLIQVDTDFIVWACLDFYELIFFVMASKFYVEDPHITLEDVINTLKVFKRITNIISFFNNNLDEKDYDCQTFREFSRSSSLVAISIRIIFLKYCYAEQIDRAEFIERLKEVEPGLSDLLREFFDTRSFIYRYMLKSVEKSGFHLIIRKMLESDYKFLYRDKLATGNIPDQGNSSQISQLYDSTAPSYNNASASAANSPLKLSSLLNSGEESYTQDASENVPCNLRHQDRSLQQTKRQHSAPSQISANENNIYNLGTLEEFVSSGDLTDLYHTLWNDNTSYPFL
Assay: PBM E-score (8-mer binding enrichment) (E-score (-0.5 to 0.5)); higher = stronger / more preferred TF binding
Settings: protein concentration: 200 nM; construct: GST-full length
Method: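 Universal 'all 10-mer' protein binding microarrays (Agilent AMADID 015681) probed with GST-tagged S. cerevisiae TFs (full-length or DBD) made by in vitro transcription/translation (PURExpress), about 100-200 nM. Bound TF was detected with fluorescent anti-GST. Each ungapped 8-mer (which stands for itself and its reverse complement) is scored by the PBM enrichment score (E-score), a modified Wilcoxon-Mann-Whitney statistic from -0.5 to +0.5, computed with the Universal PBM Analysis Suite. Scale: above 0.35 generally sequence-specific binding.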

Row | Sequence | PBM E-score
1 | AACAACAC | 0.0662
2 | ACCAGTAT | 0.0888
3 | AGTCTGAT | -0.133
4 | GCCGGAGC | 0.236
5 | AATTCCAT | 0.156
6 | CGTGGACA | 0.108
7 | CAGGGCAA | 0.0442
8 | CGCCCGCG | 0.314
9 | TCCGGGCA | 0.346
10 | GATACGGA | 0.357
11 | AACCTCCG | 0.219
12 | TAATGATA | 0.132
13 | AGCGGTAC | -0.0325
14 | ACGGGATC | 0.275
15 | GATACGAA | 0.033
16 | CGCCCGGA | 0.396
17 | CTGGTCTA | -0.254
18 | CTGGTTCC | 0.264
19 | CAATCATG | -0.189
20 | ACGTTACG | -0.211
21 | CATTCCGC | 0.421
22 | CAGTGCTC | -0.213
23 | AACGGACC | 0.303
24 | ATCGGAGA | 0.25
25 | GTATCTAA | 0.0522

Row | Sequence | PBM E-score
26 | ACTCCAGT | -0.118
27 | ATTATCCA | 0.0658
28 | AGCTCTGC | -0.217
29 | GTGCAAAA | -0.168
30 | GATCTACC | 0.00285
31 | ACCGCCGA | 0.103
32 | CAGCCGGC | 0.324
33 | ACCTCGGG | 0.158
34 | AGGTTCCG | 0.478
35 | AATCCCCG | 0.296
36 | CTCCGTTC | 0.367
37 | CAGAAACG | 0.0256
38 | GACCGGCA | 0.0622
39 | GTAAAAAC | -0.132
40 | CGTGATTA | 0.0343
41 | GGACGGCC | 0.188
42 | ATATTCCG | 0.426
43 | CCGAATCC | 0.336
44 | GGGAAGCA | -0.0013
45 | GCGCGCGA | 0.308
46 | ATCGCGGC | 0.213
47 | ACCGGAAT | 0.411
48 | CGCGCCCG | 0.23
49 | CGAGATAC | 0.128
50 | CGTCCGAA | 0.208

Row | Sequence | PBM E-score
51 | TATTCCGA | 0.407
52 | ACCATGGA | -0.151
53 | ATGGAACG | 0.0401
54 | ACTCCGCA | 0.154
55 | TAGCCGAA | 0.0812
56 | AAATACGG | 0.0148
57 | ACCAAATA | 0.0784
58 | GCGCACGA | 0.0416
59 | CACGGAGG | 0.26
60 | ATCTTAGC | -0.2
61 | GCCGGGCC | 0.12
62 | ATCAGCGG | 0.364
63 | CGGAAAGA | 0.428
64 | AAATAGTA | 0.152
65 | AGGTGTGA | -0.138
66 | ACCTTTCT | -0.129
67 | CCGGAGAC | 0.37
68 | GACCTAGA | -0.115
69 | CCAGCCTA | -0.182
70 | ATTCCGCC | 0.417
71 | CGGTCTTC | 0.123
72 | CCGGGAAA | 0.344
73 | ATTTCCGA | 0.338
74 | TACGGGCA | 0.00013
75 | GCGGGTCC | 0.243

Row | Sequence | PBM E-score
76 | CGGGATTC | 0.382
77 | CAATTCCC | 0.133
78 | AAATAGGT | -0.15
79 | TCCCGGGA | 0.485
80 | CAGGATCG | 0.0205
81 | ATCACGGC | 0.218
82 | AAACCAGG | -0.0534
83 | AGCGCCCT | 0.0102
84 | CGGAGCGC | 0.266
85 | AAAGCTTT | 0.00459
86 | AGTGATCA | -0.0706
87 | CACGGATG | 0.284
88 | CTTCGACC | 0.054
89 | AGTCCGGC | 0.216
90 | GCCCAGGC | -0.138
91 | AGCTTCCA | 0.0336
92 | ATAGATTA | -0.0055
93 | AACCCGCA | 0.18
94 | ATACTCCA | -0.0793
95 | ATCCTGGC | -0.0357
96 | ATCTCCTA | -0.245
97 | CCGCGGCG | 0.477
98 | CTGGAATC | 0.02
99 | ATTACGGG | -0.0819
100 | ACCACGGC | 0.135

Row | Sequence | PBM E-score
101 | ACATCCGA | 0.259
102 | CTTGCCTC | 0.0139
103 | GTTCGGAA | 0.431
104 | AATCCGAA | 0.0894
105 | CTTGCGGA | 0.137
106 | GGAGTCAC | -0.0786
107 | CCTTCCTA | -0.401
108 | CTGGATTC | 0.105
109 | ACCTTAGT | -0.174
110 | CCCTCCGG | 0.265
111 | CGAACGGA | 0.407
112 | AGCTTCCC | -0.0703
113 | CCCGCCCG | 0.372
114 | GCGGCTTA | -0.0127
115 | GCGTTAGC | -0.213
116 | ATGAGCTG | -0.0649
117 | GGCGGTTA | 0.0539
118 | CGGATCCC | 0.374
119 | AGGGCGGG | 0.25
120 | CATACGGA | 0.359
121 | GGCCGGAC | 0.216
122 | AGGAGTGC | -0.0635
123 | CTTCGCCC | 0.0168
124 | GGTTCTGA | -0.109
125 | ACGGATCG | 0.236

Row | Sequence | PBM E-score
126 | ACTCGGAC | 0.305
127 | CATAAAGG | -0.0331
128 | CCGGGTTC | 0.411
129 | AAGTTCCC | 0.14
130 | CACAGAAA | 0.0151
131 | ATTCCACA | 0.204
132 | CGGAGCCG | 0.369
133 | TCGTTCAA | -0.125
134 | ACCGGAGA | 0.353
135 | TCCCGAAA | 0.206
136 | CCGGTTCC | 0.426
137 | CGGGTTCC | 0.414
138 | AACGCGGG | 0.332
139 | AGTCAAAA | -0.104
140 | GCGGCGGA | 0.404
141 | ACCGGAGT | 0.234
142 | AGGCGCCG | 0.161
143 | CAGGTGCA | 0.0121
144 | GAATCGGA | 0.36
145 | AATTCCTC | 0.0037
146 | AGAAAATA | 0.0181
147 | GGATCTCA | 0.0621
148 | ACGGAGTC | 0.193
149 | ATCCGTTG | 0.376
150 | GGAACTCC | 0.366

Row | Sequence | PBM E-score
151 | ATCGGAAG | 0.359
152 | CATTAGAG | -0.234
153 | GTCTGACA | 0.159
154 | ACCCGGTC | 0.199
155 | ATCGCCGC | 0.166
156 | GCAACGGC | 0.152
157 | CTCCCGGC | 0.368
158 | AGCAATGA | -0.0334
159 | AATCCCGA | 0.358
160 | TCAACGGA | 0.359
161 | GTGACGGA | 0.31
162 | AGGGAAAG | -0.106
163 | GCACGGCA | 0.103
164 | GAACCCTA | -0.0298
165 | CTCTATGC | -0.0609
166 | GTGCTTCA | -0.0273
167 | CTTTTAAA | -0.00725
168 | ACTACCCT | -0.179
169 | ACTGCCCG | 0.179
170 | CCGCCGAA | 0.277
171 | CGGAAGAG | 0.365
172 | ATTCGGAG | 0.2
